# Measurements published in PubChem BioAssay (Tox21).
# Unmarked numbers belong to inactive results. Inconclusive results are not listed. A call without a number means that no potency is given here. Activity calls are given as the source filed them. Unless noted, the call rests on the fitted dose curve; in most records, active means well fitted curve in the direction sought with a large enough effect in the repeat runs; inconclusive means weak or mixed curves; inactive means no such curve, though single readings can be large; an effect the other way counts as inactive or inconclusive.
# Legend:
# [1] = qHTS assay for small molecules that induce genotoxicity in human embryonic kidney cells expressing luciferase-tagged ATAD5 (AID 651632); further: nearly all actives have a fitted effect of over 15% in size
# Outline: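 Luminescence read-out: after 16 hr compound exposure at 37C, ATAD5-luciferase HEK293T cells received Amplite, 30 min RT, then CCD imaging. A rise in signal marks genotoxic stress.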
# [2] = qHTS assay for small molecule agonists of the p53 signaling pathway - cell viability (AID 651633; calls by dose curve; further: nearly all actives have a fitted effect of over 30% in size; further: potency means the concentration at half of the fitted maximal effect)
# Outline: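 Viability counter-read: CellTiter-Glo luminescence (30 min, room temperature) in the same p53RE-bla plates. These plates had been exposed to compounds for 16 h at 37 C.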
# [3] = qHTS assay for small molecules that induce genotoxicity in human embryonic kidney cells expressing luciferase-tagged ATAD5 - cell viability (AID 651634; calls by dose curve; further: nearly all actives have a fitted effect of over 25% in size; further: potency means the concentration at half of the fitted maximal effect)
# Outline: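 HEK293T ATAD5-luc cells, 2,000/well; compound 15.5 hr, 37C/5% CO2; CellTiter-Fluor 30 min, 37C; fluorescence read.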
# [4] = qHTS assay for small molecule disruptors of the mitochondrial membrane potential - cell viability (AID 720634; calls by dose curve;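 further: human HepG2 liver cancer cells; series mostly up to about 83 µM; nearly all actives have a fitted effect of over 20% in size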)
# Outline: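 Luminescence from CellTiter-Glo (ATP content) gave viability in HepG2 cells, read in the same wells as the MMP dye assay after 1 hr compound exposure at 37 C.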
# [5] = qHTS assay for small molecule disruptors of the mitochondrial membrane potential (AID 720635); further: potency means the concentration at half of the fitted maximal effect
# Outline: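 Mitochondrial membrane potential tracked with Mito-MPS dye, red aggregates (ex 540/em 590 nm) against green monomers (ex 490/em 535 nm). Compound treatment 1 hr at 37C, dye 30 min in HepG2.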
# [6] = qHTS assay to test for compound auto fluorescence at 590 nm (red) in HepG2 cells (AID 720674)
# Outline: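 We screened compounds on adherent HepG2 cells, incubating them for an hour at 37 C in 5% CO2 before reading emission at 590 nm under 540 nm excitation; values reflect equivalence to Rose Bengal sodium fluorescence.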
# [7] = qHTS assay to test for compound auto fluorescence at 460 nm (blue) in HEK293 cells (AID 720678)
# Outline: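 Blue-channel (Ex/Em 405/460 nm) intensity measured in HEK293 cultures after overnight compound exposure at 37C; signal expressed relative to triamterene. Cells plated 2,000 per well in 10% dialyzed FBS medium and allowed 4-5 hr to attach.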
# [8] = qHTS assay to test for compound auto fluorescence at 590 nm (red) in HEK293 cells (AID 720679)
# Outline: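 Red-channel autofluorescence (Ex/Em 540/590 nm; Rose Bengal sodium reference) was measured after overnight 37C, 5% CO2 exposure of attached HEK293 cells, 2,000 per well in medium with 10% dialyzed FBS.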
# [9] = qHTS assay to test for compound auto fluorescence at 535 nm (green) in HEK293 cells (AID 720680)
# [10] = qHTS assay to test for compound auto fluorescence at 460 nm (blue) in HEK293 cell free culture (AID 720681)
# Outline: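 Blue fluorescence (Ex 405/Em 460 nm, triamterene-equivalent) was read immediately after pin transfer of compound or DMSO into medium (DMEM, 10% FBS) without cells.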
# [11] = qHTS assay to test for compound auto fluorescence at 535 nm (green) in HEK293 cell free culture (AID 720682)
# Outline: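 Cell-free medium (DMEM, 10% FBS) receives compound or DMSO by pintool. Plate read directly at Ex 485/Em 535 nm. Signal converted to fluorescein equivalency.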
# [12] = qHTS assay to test for compound auto fluorescence at 590 nm (red) in HEK293 cell free culture (AID 720683)
# Outline: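 Red-channel autofluorescence of compounds in culture medium (DMEM, 10% FBS), no cells, measured at 540/590 nm. Rose Bengal sodium is the reference fluorophore for equivalence.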
# [13] = qHTS assay to test for compound auto fluorescence at 590 nm (red) in HepG2 cell free culture (AID 720684)
# Outline: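 No cells present: MEM + 10% FBS only. Compound pinned in, red label read (540/590 nm). Activity = fluorescence equivalent to Rose Bengal sodium.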
# [14] = qHTS assay to test for compound auto fluorescence at 460 nm (blue) in HepG2 cell free culture (AID 720685)
# Outline: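 Cell-free plates of MEM plus 10% FBS received 23 nL compound or DMSO vehicle; blue-channel (405/460 nm) intensity scored against triamterene as reference fluorophore.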
# [15] = qHTS assay to test for compound auto fluorescence at 535 nm (green) in HepG2 cell free culture (AID 720686)
# [16] = qHTS assay to test for compound auto fluorescence at 460 nm (blue) in HepG2 cells (AID 720687)
# Outline: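 Blue-channel autofluorescence (Ex/Em 405/460 nm, triamterene-equivalent) was measured after 1 hr compound exposure at 37 C, 5% CO2. Cells were HepG2, plated overnight at 37 C in MEM plus 10% FBS.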
# [17] = target: Glucocorticoid receptor (Homo sapiens) (UniProt P04150); experiment: qHTS assay to identify small molecule agonists of the glucocorticoid receptor (GR) signaling pathway (AID 720691; active means well fitted activation curve with a large enough effect in the signal ratio in the repeat runs, not every such curve was filed as active; the % refers to the signal ratio)
# Outline: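 HeLa GR-bla reporter line; cells pre-incubated 4 h, compound in DMSO 18 h at 37 C; LiveBLAzer B/G FRET substrate 2 h RT; fluorescence intensity read-out.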
# [18] = target: Glucocorticoid receptor (Homo sapiens) (UniProt P04150); experiment: qHTS assay to identify small molecule antagonists of the glucocorticoid receptor (GR) signaling pathway (AID 720692; active means well fitted inhibition curve with a large enough effect in the signal ratio in the repeat runs, not every such curve was filed as active; the % refers to the signal ratio; further: potency means the concentration at half of the fitted maximal effect)
# Outline: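 Read-out: beta-lactamase FRET substrate fluorescence, 2 h at room temperature, in HeLa cells stably carrying a GRE-driven bla reporter. Compounds were co-incubated with 5 nM dexamethasone agonist (final) for 18 h at 37 C.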
# [19] = qHTS assay to test for compound auto fluorescence at 535 nm (green) in HepG2 cells (AID 720675)
# Glucocorticoid receptor (Homo sapiens), sequence (P04150 whole entry, looked up): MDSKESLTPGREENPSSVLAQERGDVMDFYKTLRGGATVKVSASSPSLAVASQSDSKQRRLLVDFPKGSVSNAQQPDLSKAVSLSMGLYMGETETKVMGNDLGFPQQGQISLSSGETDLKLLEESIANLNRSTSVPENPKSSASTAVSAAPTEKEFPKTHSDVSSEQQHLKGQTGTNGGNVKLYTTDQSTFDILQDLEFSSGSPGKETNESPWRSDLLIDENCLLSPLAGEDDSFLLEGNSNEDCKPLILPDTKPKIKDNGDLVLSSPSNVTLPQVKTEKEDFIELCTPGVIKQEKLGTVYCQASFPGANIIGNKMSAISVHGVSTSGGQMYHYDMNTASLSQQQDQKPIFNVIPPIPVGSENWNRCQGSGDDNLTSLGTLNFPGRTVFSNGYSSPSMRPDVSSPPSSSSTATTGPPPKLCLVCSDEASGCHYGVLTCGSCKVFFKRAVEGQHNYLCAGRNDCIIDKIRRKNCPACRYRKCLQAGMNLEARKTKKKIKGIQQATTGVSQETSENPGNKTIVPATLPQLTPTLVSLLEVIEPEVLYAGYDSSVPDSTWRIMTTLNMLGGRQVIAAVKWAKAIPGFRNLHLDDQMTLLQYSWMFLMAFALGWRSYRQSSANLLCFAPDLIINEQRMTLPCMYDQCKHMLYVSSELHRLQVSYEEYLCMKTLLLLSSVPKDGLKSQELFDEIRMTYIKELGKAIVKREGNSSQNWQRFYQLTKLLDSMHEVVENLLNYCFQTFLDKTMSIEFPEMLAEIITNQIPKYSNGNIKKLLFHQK
smiles,measurement,setting,value
O=C1NC(=O)c2cccc3cccc1c23,Potency,[1],inactive
same,Potency,[2],inactive
same,Potency,[3],inactive
same,outcome,[4],inactive
same,Potency,[5],10.9 µM (active)
same,outcome,[6],inactive
same,Potency,[7],inactive
same,outcome,[8],inactive
same,outcome,[9],inactive
same,Potency,[10],inactive
same,outcome,[11],inactive
same,outcome,[12],inactive
same,outcome,[13],inactive
same,Potency,[14],inactive
same,outcome,[15],inactive
same,Potency,[16],inactive
same,Potency,[17],inactive
same,Potency,[18],inactive
CCCCCCCCCCCCCC(=O)OCC(O)CO (centres undefined),Potency,[1],inactive
same,Potency,[2],inactive
same,Potency,[3],inactive
same,outcome,[4],inactive
same,outcome,[6],inactive
same,outcome,[19],inactive
same,Potency,[7],inactive
same,outcome,[8],inactive
same,outcome,[9],inactive
same,Potency,[10],inactive
same,outcome,[11],inactive
same,outcome,[12],inactive
same,outcome,[13],inactive
same,Potency,[14],inactive
same,outcome,[15],inactive
same,Potency,[16],inactive
same,Potency,[17],inactive
CCCCCCCCCCCC(=O)OCC(O)CO (centres undefined),Potency,[1],inactive
same,Potency,[2],inactive
same,Potency,[3],inactive
same,outcome,[4],inactive
same,outcome,[6],inactive
same,Potency,[7],inactive
same,outcome,[8],inactive
same,outcome,[9],inactive
same,Potency,[10],inactive
same,outcome,[11],inactive
same,outcome,[12],inactive
same,outcome,[13],inactive
same,Potency,[14],inactive
same,outcome,[15],inactive
same,Potency,[16],inactive
O=C1CC[C@@H](C(=O)O)N1,Potency,[1],inactive
same,Potency,[2],inactive
same,Potency,[3],inactive
same,outcome,[6],inactive
same,outcome,[19],inactive
same,Potency,[7],inactive
same,outcome,[8],inactive
same,outcome,[9],inactive
same,Potency,[10],inactive
same,outcome,[11],inactive
same,outcome,[12],inactive
same,outcome,[13],inactive
same,Potency,[14],inactive
same,outcome,[15],inactive
same,Potency,[16],inactive
same,Potency,[17],inactive
O=C(O)CNC(=O)c1ccccc1I,Potency,[1],inactive
same,Potency,[2],inactive
same,Potency,[3],inactive
same,outcome,[4],inactive
same,outcome,[6],inactive
same,Potency,[7],inactive
same,outcome,[9],inactive
same,Potency,[10],inactive
same,outcome,[11],inactive
same,outcome,[12],inactive
same,outcome,[13],inactive
same,Potency,[14],inactive
same,outcome,[15],inactive
same,Potency,[16],inactive
same,Potency,[17],inactive
same,Potency,[18],inactive
O=C(O)/C=C/c1ccc(O)c(O)c1,Potency,[1],inactive
same,Potency,[2],inactive
same,Potency,[3],inactive
same,outcome,[4],inactive
same,outcome,[6],inactive
same,outcome,[19],inactive
same,Potency,[7],inactive
same,outcome,[8],inactive
same,outcome,[9],inactive
same,outcome,[11],inactive
same,outcome,[12],inactive
same,outcome,[13],inactive
same,Potency,[14],inactive
same,outcome,[15],inactive
same,Potency,[16],inactive
same,Potency,[17],inactive
same,Potency,[18],inactive
CCCCCCCCCCCCCOC(=O)CCSCCC(=O)OCCCCCCCCCCCCC,Potency,[1],inactive
same,Potency,[2],inactive
same,Potency,[3],inactive
same,outcome,[4],inactive
same,"fluorescence, relative to Rose Bengal",[6],0.06% [at 18.6 µM]
same,"fluorescence, % of fluorescein control",[19],-0.0137% [at 18.6 µM]
same,"fluorescence, % of triamterene",[7],0.0236% [at 18.6 µM]
same,"fluorescence, % of fluorescent control",[8],0.358% [at 18.6 µM]
same,"fluorescence, % of fluorescent control",[10],-0.0348% [at 18.6 µM]
same,activity change,[11],0.0335% [at 18.6 µM]
same,"fluorescence, % of fluorescent control",[12],0.0989% [at 18.6 µM]
same,"fluorescence, % of Rose Bengal",[13],-0.0106% [at 18.6 µM]
same,"fluorescence, % of fluorescent control",[14],-0.0714% [at 18.6 µM]
same,"fluorescence, % of fluorescein control",[15],-0.0124% [at 18.6 µM]
same,"fluorescence, % of fluorescent control",[16],-0.106% [at 18.6 µM]
COc1cc(NCc2ccc3nc(N)nc(N)c3c2C)cc(OC)c1OC,Potency,[1],inactive
same,Potency,[2],0.335 µM (active)
same,Potency,[3],inactive
same,outcome,[4],inactive
same,outcome,[6],inactive
same,outcome,[19],inactive
same,Potency,[7],inactive
same,outcome,[8],inactive
same,outcome,[9],inactive
same,Potency,[10],inactive
same,outcome,[11],inactive
same,outcome,[12],inactive
same,Potency,[14],inactive
same,outcome,[15],inactive
same,Potency,[16],inactive
same,Potency,[17],inactive
Cc1ccc(N(CC2=NCCN2)c2cccc(O)c2)cc1,Potency,[1],inactive
same,Potency,[2],inactive
same,Potency,[3],inactive
same,outcome,[4],inactive
same,outcome,[6],inactive
same,outcome,[19],inactive
same,Potency,[7],inactive
same,outcome,[8],inactive
same,outcome,[9],inactive
same,Potency,[10],inactive
same,outcome,[11],inactive
same,outcome,[12],inactive
same,Potency,[14],inactive
same,outcome,[15],inactive
same,Potency,[16],inactive
same,Potency,[17],inactive
same,Potency,[18],inactive
CC(=O)NNC(C)=O,Potency,[1],inactive
same,Potency,[2],inactive
same,Potency,[3],inactive
same,outcome,[4],inactive
same,outcome,[6],inactive
same,outcome,[19],inactive
same,Potency,[7],inactive
same,outcome,[8],inactive
same,outcome,[9],inactive
same,Potency,[10],inactive
same,outcome,[11],inactive
same,outcome,[12],inactive
same,outcome,[13],inactive
same,Potency,[14],inactive
same,outcome,[15],inactive
same,Potency,[16],inactive
same,Potency,[17],inactive
same,Potency,[18],inactive
Cc1cc([N+](=O)[O-])ccc1N,Potency,[1],inactive
same,Potency,[2],inactive
same,Potency,[3],47.9 µM (active)
same,outcome,[4],inactive
same,outcome,[6],inactive
same,outcome,[19],inactive
same,Potency,[7],inactive
same,outcome,[8],inactive
same,outcome,[9],inactive
same,Potency,[10],inactive
same,outcome,[11],inactive
same,outcome,[12],inactive
same,Potency,[14],inactive
same,outcome,[15],inactive
same,Potency,[16],inactive
same,Potency,[17],inactive
same,Potency,[18],inactive
CCCCCCCC/C=C\CCCCCCCC(=O)OCCO,Potency,[1],inactive
same,Potency,[2],inactive
same,Potency,[3],inactive
same,outcome,[4],inactive
same,Potency,[5],inactive
same,outcome,[6],inactive
same,outcome,[19],inactive
same,Potency,[7],inactive
same,outcome,[8],inactive
same,Potency,[10],inactive
same,outcome,[11],inactive
same,outcome,[12],inactive
same,outcome,[13],inactive
same,Potency,[14],inactive
same,outcome,[15],inactive
same,Potency,[16],inactive
same,Potency,[17],inactive
same,Potency,[18],57.8 µM (active)
COc1cc(OC)c2ccc(=O)oc2c1,Potency,[1],inactive
same,Potency,[2],inactive
same,Potency,[3],inactive
same,outcome,[4],inactive
same,outcome,[6],inactive
same,outcome,[19],inactive
same,outcome,[9],inactive
same,outcome,[11],inactive
same,outcome,[12],inactive
same,outcome,[13],inactive
same,outcome,[15],inactive
CCCOC(=O)c1c(Cl)c(Cl)c(Cl)c(Cl)c1C(=O)OCCC,Potency,[1],inactive
same,Potency,[2],inactive
same,Potency,[3],inactive
same,outcome,[4],inactive
same,Potency,[5],61.1 µM (active)
same,outcome,[6],inactive
same,Potency,[7],inactive
same,outcome,[8],inactive
same,outcome,[9],inactive
same,Potency,[10],inactive
same,outcome,[11],inactive
same,outcome,[12],inactive
same,outcome,[13],inactive
same,Potency,[14],inactive
same,outcome,[15],inactive
same,Potency,[16],inactive
same,Potency,[17],inactive
same,Potency,[18],inactive
COc1ccc(CCN(C)CCCN2CCc3cc(OC)c(OC)cc3CC2=O)cc1OC,Potency,[1],inactive
same,Potency,[2],inactive
same,Potency,[3],inactive
same,outcome,[4],inactive
same,Potency,[5],inactive
same,outcome,[6],inactive
same,Potency,[7],inactive
same,outcome,[8],inactive
same,Potency,[10],inactive
same,outcome,[11],inactive
same,outcome,[12],inactive
same,outcome,[13],inactive
same,Potency,[14],inactive
same,outcome,[15],inactive
same,Potency,[16],inactive
